Data taken from the supplement of paper PMC11417369.
Over roughly 25,000 sequences, “ln(normalized median fluorescence intensity)” has its median near 9.3; the highest 2% begin near 10. Only a selection was taken, and the highest values are over-represented in it overall.

These sequences were tested on PF3D7_0420300 AP2 domain 1 (GST-tagged) (assay: gcPBM binding intensity (ln(normalized median fluorescence intensity)); higher = stronger DNA binding).
Summary of the method: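 Alexa488 anti-GST antibody, scanned at 488 nm, detected GST-tagged P. falciparum DNA-binding domains that had been expressed in E. coli and incubated for 1 h on an Agilent 4 × 180k array. The array carried primer-extended double-stranded 36-bp intergenic genomic probes and negative controls. Binding intensity is the highest Masliner-normalised natural-log median intensity across replicate spots of either orientation of each probe.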

Row | Sequence | gcPBM binding intensity (ln)
1 | TACAGATACGGACACACACACACACCCAGACAAAAA [CACACA_site4432] | 10
2 | AAAAAATCAAAACACACACACACACCCAAAAAAAAA [CACACA_site1444] | 10.1
3 | TTAATACATTAAATATGTACTTATATATCTCAACTA [XGTACX_site3997] | 9.11
4 | TAGATACATACACGCACACACATATATAAATAAATA [CACACA_site6157] | 9.85
5 | TAAATAAATTTATACACACACACACGGATATAAATA [CACACA_site6532] | 10.1
6 | CAAGCACAGAAACACACACACACACCGACACAGACA [CACACA_site4359] | 10.2
7 | ATCAACAAAACATACACACACATATAGATTTATATA [CACACA_site7415] | 10
8 | AGTTAATGAATAGGCACACATATATCTGTATAAATA [CACACA_site4448] | 9.47
9 | ATTATACACGCGCGCACACACAACAAAAAAAAAAAA [CACACA_site7630] | 9.69
10 | TTATTACGAACTCTGCAACATATATAAATAAATAAA [CACACA_negctrl_site44] | 8.86
11 | GTATACATGCAAATTTTTATTTACAACCCCAAAAAG [XGTACX_negctrl_site255] | 9.23
12 | AATTTAAAAGAAAAAGAAAAATAATAAACAGAAGCA [XGTACX_negctrl_site503] | 9.68
13 | TATAAAATTTTTAAAAGTACATATTTTACATAATAC [XGTACX_site2193] | 9.1
14 | ATGGCCATAATATAGACACACATATATAAATATATA [CACACA_site2230] | 9.28
15 | TTTTTTTTTTTTTTTTGTACATAATAAATGTTCTTA [XGTACX_site6754] | 8.64
16 | CTTATTATTATATGGGTGCTCATATTTTTCTTTTTT [GTGCAC_site9723] | 9.4
17 | ATTCTAATTAGTAAAGTGCAGATAAAATGATGCCCT [GTGCAC_site9578] | 9.08
18 | TATAATCATAAATACACACACATATATATATATATA [CACACA_site5224] | 9.54
19 | TTTTACTTAAAACACACACACACAAAAAAAAAAAAA [CACACA_site947] | 9.96
20 | CATACACCCAGACACACACACATATATATATATATA [CACACA_site634] | 9.94
21 | TTAATTATATTATGCACACACAATTGGAAAAAAAAT [CACACA_site1958] | 9.64
22 | AGTATACTCGGACACACACACACATATATATATATA [CACACA_site5031] | 10.2

Row | Sequence | gcPBM binding intensity (ln)
23 | TAAATAAGCACATACACACATACATACATACATAAA [CACACA_site4017] | 9.87
24 | CATACACAGAAACACACACACATATATACATATATA [CACACA_site1094] | 10.1
25 | CATATAAAAAATATGGTGCAGTTTTTTTTTTTTTTT | 9.1
26 | TGTAGCCTGGAGAAGAGTACATAGTATCTGGTAGCT [XGTACX_site4943] | 9.12
27 | AGTATACATATATATACACACACACCGATATATATA [CACACA_site8357] | 10.1
28 | CACATACACATACACATACACACGCATAGAAACATA [CACACA_site2136] | 9.79
29 | AGAAAAGAGAAATGGGCACACACACCCATATTATAT [CACACA_site8433] | 9.66
30 | TATATATACACACACACATGCATGCCGATATATATA [TGCATGCA_site29] | 10.2
31 | ATGGATTATACGTGCACACATATATACCAATAAATA [CACACA_site4524] | 9.43
32 | AATATAATATAATATAGTACGTAAAAATATTATACA [XGTACX_site2170] | 9.47
33 | ATATAATATGTTGAATGTACTTAAAAAAATGTATCT [XGTACX_site5385] | 9.21
34 | ATAATATGAAAACACACACACACACTAATAAAAAAA [CACACA_site8617] | 10.2
35 | TATGTGAATATAATCACACACAATACGGAAACCCAC [CACACA_site2725] | 9.77
36 | TTTTTATGAATTCTTTTGTTAATAATAATATGTTGT [TGCATGCA_negctrl_site198] | 9.19
37 | CAAAAAAAGTTATACACACACACACGGATATAAATA [CACACA_site6619] | 10.1
38 | ACTTTATATTTTGAACGTACAAAAAAAAAATTATGT [XGTACX_site5588] | 9.04
39 | AAAAAAAACAGACACACACACAAATATATAAAAATA [CACACA_site1172] | 10
40 | ATTATAAATAAAATATGTACATATGTATAAATACAT [XGTACX_site4002] | 9.21
41 | AAAATAAAAAGAAAAAGAAAAAAGGGGGGGTAGGGG [CACACA_negctrl_site1048] | 10.2
42 | CACGCATACAGACACACACACACACCCATATATATA [CACACA_site636] | 10.2
43 | ATAAATGACAGACACACACACAAAAAAAAAAAACAA [CACACA_site2626] | 10.2
44 | TTATTATAAATGTTTTGTACGTACATCCGAAAATAA [XGTACX_site2175] | 9.05

Row | Sequence | gcPBM binding intensity (ln)
45 | TATATAGTAATATATACACACACTTGTCTTGTAAAA [CACACA_site990] | 9.56
46 | TATAATAAAATTTTTACACACTTTAAAAAAAAAAAA [CACACA_site524] | 9.06
47 | TAATTTTTATTCAAGAGTACACAAAAGATAACTAAA [XGTACX_site4060] | 9.14
48 | ATATATATATATATATATATAATAAAAGATCATTTA [XGTACX_negctrl_site371] | 9.09
49 | TATATTATTTATTAGACACACATTATTAAAATATTT [CACACA_site4737] | 9.19
50 | TTATGTTCATTATATGCACACATATATATAAATGTA [CACACA_site8947] | 9.24
51 | AAAATTGTTATTTTATGTACTTATATTTATTTATTT [XGTACX_site3478] | 9.53
52 | TATTTTAATTTTTGTTGTACGCAAATGTGAGGGCAT [XGTACX_site4663] | 9.17
53 | AACATATACACGAACACACACACATATATATATATA [CACACA_site502] | 10.1
54 | AATATTAAAGAATAATGTACAAAATAAAAGCAAAGA [XGTACX_site3550] | 9.86
55 | TATTATCTCTTATGAACACACATTTTTATTTTCAAA [CACACA_site3353] | 9.31
56 | TTCGGAAAAATTAAAGCACACAAAAAAAAATAAAAA [CACACA_site8296] | 9.45
57 | CATAATAATAGAAACACACACACATAGACATATATA [CACACA_site1308] | 10.2
58 | TATAACATAAAACACACACACATACATACACAAAAA [CACACA_site1804] | 10.1
59 | ATATGTATAAAAATCCGTACATAAGTGTGCGTATAT [XGTACX_site4376] | 9.32
60 | TATAAATATATATATACACACACATACACAAAAAAA [CACACA_site9191] | 10.2
61 | CATATAAAAATGTGCACACACACACCCATATATATT [CACACA_site1526] | 10.2
62 | TGTTGTAAATTAAAGACATGCACGTGAGAAAATATA [TGCATGCA_site285] | 9.51
63 | AAAAAAAAAAAAAGTACACACATACAGATAAATATA [CACACA_site5067] | 9.66
64 | ATTATTAAGTTTCACAAGAACATTGTTAACAATTTT [CACACA_negctrl_site1128] | 9
65 | TCATTTCACAGACACACACACACAATATATTTCCTT [CACACA_site9295] | 10.2
66 | GTTTCCTTAATATTCACACACATATCTATAATATAT [CACACA_site6959] | 9.87

Row | Sequence | gcPBM binding intensity (ln)
67 | AAATATATACTACCGATGCACTAAATATAAACACAT [GTGCAC_site9777] | 9.67
68 | AACATTATAAGACACACACACACATATATAAATATA [CACACA_site6622] | 10.3
69 | TATAAGAAAAATAACACACACATAAACATATATACA [CACACA_site2785] | 10.2
70 | TAAGAAATAAATAGTACACACATAGACACACGCACA [CACACA_site6821] | 9.92
71 | TATTTATAATTATAATAATATATATATATATATATA [TGCATGCA_negctrl_site173] | 8.83
72 | ATTTTTTTCATAGACACACACAATATATCTGTTTCC [CACACA_site3023] | 9.83
73 | GCATACATCAAGCACACACACACACGCACACGCACA [CACACA_site6311] | 10.3
74 | AAAATATAATATAATGCACACATAAAACAAAAAAAA [CACACA_site8989] | 9.74
75 | AAAAAAAAAAAACACACACACACAAATACATACACA [CACACA_site706] | 10.2
76 | ATATATTATTTCTAGTGTACATACCCATATATAATA [XGTACX_site8902] | 9.46
77 | TAAATATATAAATACACACACATACACAAAAAAAAA [CACACA_site5890] | 10.1
78 | TTTCATTTCACAGACACACACACACCCTATATTTCC [CACACA_site3906] | 10.2
79 | ACAGAAAAAAAACACACACACATAATATACATACAT [CACACA_site1932] | 10.2
80 | CATACACCCGGACACACACACACACCCATATATAAT [CACACA_site4494] | 10.3
81 | AAAATAAAATAAAATACACACATACATACATACAAA [CACACA_site5366] | 9.95
82 | AATATTTATTTTATATGTACATAATTTATTTTTAAT [XGTACX_site776] | 9.26
83 | ATATAAATAATATAAATACACACTAAAAAAAATATA [CACACA_site542] | 9.69
84 | TATGTGCACCCATATACACACACAAATACAATGATA [CACACA_site8295] | 9.81
85 | GTACACATATATATATATATATATATATATATATAT [CACACA_negctrl_site800] | 9.25
86 | ATACTAAATGAACACACACACATATAGATTTATAAC [CACACA_site6200] | 10.2
87 | GCTATAAATACAGACGCACACATATACATACAGATA [CACACA_site5778] | 9.49
88 | TAATATACTTAATACACACACGAATATTTATAAATA [CACACA_site6675] | 9.73
